Data from PubChem BioAssay AID1159580 (chemical genetic matrix, 2015).
Values joined by “and” are separate entries in the source; they are usually repeats but may differ in a detail not shown here. Equal entries are not always repeated. Among all 5,500 compounds or so, about 2,000 (36%) were called active. Not shown: some 18% with an inconclusive outcome. Rule as the data show it: active = normalized growth mostly below about 0.91 (no sharp cut-off); inconclusive = no clear call, values can overlap the other calls; inactive = mostly above about 0.92. This is one part of the list.

Assay: chemical genetic growth profiling, strain panel (AID 1159580);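 also: tested at 20 µM; growth read once vehicle control cultures reached saturation at 30 °C; 1 = growth at the plate median or of vehicle wells; lower values mean less growth of the strain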
Conditions: S. cerevisiae deletion strains, growth OD

Measured: normalized growth

NCC(CC(=O)O)c1ccc(Cl)cc1 (configuration not stated)
inactive: locus YAL013W, strain DEP1, stronger effect = lower value 1.02 | locus YAL021C, strain ccr4, stronger effect = lower value 0.99 | locus YAL026C, strain drs2, stronger effect = lower value 0.997 | locus YAL030W, strain snc1, stronger effect = lower value 1 | locus YAL040C, strain CLN3, stronger effect = lower value 1.03 | locus YBL061C, strain skt5, stronger effect = lower value 1 | locus YBR009C, strain hhf1, stronger effect = lower value 0.968 | locus YBR021W, strain FUR4, stronger effect = lower value 1.04 | locus YBR023C, strain chs3, stronger effect = lower value 0.997 | locus YBR171W, strain sec66, stronger effect = lower value 1.01 | locus YBR229C, strain ROT2, stronger effect = lower value 1.01 | locus YBR231C, strain swc5, stronger effect = lower value 1.01 | locus YBR279W, strain paf1, stronger effect = lower value 0.994 | locus YCL011C, strain gbp2, stronger effect = lower value 0.992 | locus YCL016C, strain dcc1, stronger effect = lower value 0.976 | locus YCL029C, strain bik1, stronger effect = lower value 0.993 | locus YCL061C, strain MRC1 (second series), stronger effect = lower value 0.981 | locus YCL069W, strain vba3, stronger effect = lower value 0.994 | locus YCR088W, strain abp1, stronger effect = lower value 1 | locus YDL005C, strain med2, stronger effect = lower value 1 | locus YDL035C, strain GPR1, stronger effect = lower value 1.05 | locus YDL040C, strain nat1, stronger effect = lower value 0.995 | locus YDL074C, strain BRE1, stronger effect = lower value 1.03 | locus YDL101C, strain DUN1, stronger effect = lower value 1.01 | locus YDL185W, strain tfp1, stronger effect = lower value 0.993 | locus YDL192W, strain arf1, stronger effect = lower value 0.991 | locus YDR001C, strain nth1, stronger effect = lower value 0.995 | locus YDR069C, strain doa4, stronger effect = lower value 1.02 | locus YDR101C, strain arx1, stronger effect = lower value 0.979 | locus YDR137W, strain rgp1, stronger effect = lower value 0.98 | locus YDR150W, strain NUM1, stronger effect = lower value 1.01 | locus YDR159W, strain sac3, stronger effect = lower value 0.945 | locus YDR162C, strain NBP2, stronger effect = lower value 1.04 | locus YDR195W, strain ref2 0.995 | locus YDR297W, strain sur2, stronger effect = lower value 1.01 | locus YDR318W, strain mcm21, stronger effect = lower value 0.993 | locus YDR334W, strain swr1, stronger effect = lower value 1 | locus YDR335W, strain msn5, stronger effect = lower value 1 | locus YDR388W, stronger effect = lower value 0.99 | locus YDR392W, strain spt3, stronger effect = lower value 0.928 | locus YDR502C, strain sam2, stronger effect = lower value 0.991 | locus YEL003W, strain gim4, stronger effect = lower value 0.996 | locus YEL037C, strain rad23, stronger effect = lower value 0.998 | locus YEL061C, strain CIN8 (second series), stronger effect = lower value 1.01 | locus YEL061C, strain CIN8, stronger effect = lower value 1.01 | locus YER002W, strain NOP16, stronger effect = lower value 0.992 | locus YER015W, strain faa2, stronger effect = lower value 1 | locus YER016W, strain bim1, stronger effect = lower value 0.975 | locus YER110C, stronger effect = lower value 0.978 | locus YER111C, strain swi4, stronger effect = lower value 0.989 | locus YER155C, strain BEM2 (second series), stronger effect = lower value 1.02 | locus YER155C, strain BEM2, stronger effect = lower value 1.02 | locus YER167W, strain BCK2, stronger effect = lower value 1.02 | locus YFR010W, strain ubp6, stronger effect = lower value 1.01 | locus YGL078C, strain dbp3, stronger effect = lower value 0.984 | locus YGL086W, strain mad1, stronger effect = lower value 0.988 | locus YGL167C, strain pmr1, stronger effect = lower value 0.99 | locus YGL173C, strain kem1, stronger effect = lower value 1 | locus YGL227W, strain vid30, stronger effect = lower value 1 | locus YGL240W, strain doc1, stronger effect = lower value 1.03 | locus YGL248W, strain PDE1, stronger effect = lower value 1.02 | locus YGL253W, strain hxk2, stronger effect = lower value 0.966 | locus YGR078C, strain PAC10, stronger effect = lower value 1.01 | locus YGR135W, strain pre9, stronger effect = lower value 0.987 | locus YGR229C, strain SMI1, stronger effect = lower value 0.955 | locus YGR252W, strain gcn5, stronger effect = lower value 0.966 | locus YHR013C, strain ard1, stronger effect = lower value 0.982 | locus YHR027C, strain rpn1, stronger effect = lower value 0.98 | locus YHR030C, strain SLT2, stronger effect = lower value 1.01 and 1.05 | locus YHR079C, strain IRE1 (second series), stronger effect = lower value 0.984 | locus YHR079C, strain IRE1, stronger effect = lower value 1.06 | locus YHR094C, strain hxt1, stronger effect = lower value 0.985 | locus YHR129C, strain ARP1, stronger effect = lower value 1.01 | locus YHR142W, strain chs7, stronger effect = lower value 0.958 | locus YHR200W, strain rpn10, stronger effect = lower value 0.987 | locus YIL066C, strain RNR3, stronger effect = lower value 1.04 | locus YIL073C, strain SPO22, stronger effect = lower value 0.986 | locus YIL125W, strain kgd1, stronger effect = lower value 0.977 | locus YIR030C, strain dcg1, stronger effect = lower value 1 | locus YJL092W, strain hpr5, stronger effect = lower value 1.01 | locus YJL095W, strain BCK1 (second series), stronger effect = lower value 1 | locus YJL095W, strain BCK1, stronger effect = lower value 1.01 and 1.06 | locus YJL115W, strain asf1, stronger effect = lower value 1.02 | locus YJL129C, strain trk1, stronger effect = lower value 1 | locus YJL134W, strain LCB3, stronger effect = lower value 1.01 | locus YJL154C, strain vps35, stronger effect = lower value 0.991 | locus YJL164C, strain tpk1, stronger effect = lower value 0.975 | locus YJL166W, strain qcr8, stronger effect = lower value 1.01 | locus YJL168C, strain set2, stronger effect = lower value 0.994 | locus YJL187C, strain SWE1 (second series), stronger effect = lower value 1.01 | locus YJR043C, strain POL32, stronger effect = lower value 1.03 | locus YJR066W, strain TOR1, stronger effect = lower value 0.996
